# Assay results taken from the supplement of paper PMC4954754.
# ± gives the uncertainty stated by the source.
# Tested on: HEK293T-Rex XBP1-RLuc
# Assay: XBP1-RLuc splicing reporter activation, triplicate, relative to 500 nM thapsigargin (% of thapsigargin); higher = stronger IRE1/XBP1s reporter activation
# Settings: 6.8 µM; 18 h; screen: confirmation
# Method: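 HEK293T-Rex cells stably expressing the ERSE-firefly luciferase (BiP promoter, ATF6-preferring) or XBP1-splicing Renilla luciferase (IRE1/XBP1s) reporter, 1536-well plates, compound at 6.8 µM for 18 hr at 37 °C; luminescence read […] and expressed as % activation = 100*(compound - median DMSO)/(median 500 nM thapsigargin - median DMSO). Primary screen was single-pass; confirmation screen in triplicate (mean ± SD).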
row,Structure (SMILES),XBP1-RLuc splicing reporter activation
1,Cc1cc2nc(/C(C#N)=C/c3ccco3)[nH]c2cc1C,4.3 ± 0.47
2,COc1ccc(-c2csc(-c3ccc(O)cc3)n2)cc1,8.78 ± 1.3
3,O=C(COC(=O)c1ccc(O)c(O)c1)Nc1nc(-c2ccccc2)cs1,18.6 ± 3.9
4,Cc1cc(C)c(OCC(=O)N/N=C/c2ccc(O)c(O)c2)c(Br)c1,17.1 ± 1.1
5,Cc1nc(-c2coc3c(O)c(O)ccc3c2=O)cs1,7.82 ± 0.28
6,Cc1ccc(NC(=S)NC(=O)C(=O)Nc2ccccc2)cc1,58.6 ± 3.3
7,Cc1ccccc1NC(=O)c1sc2nc(N)c(C#N)c(-c3ccc(C(C)C)cc3)c2c1N,15.4 ± 2.4
8,Cc1ccc(O)c(NC(=O)c2cc(C3CC3)on2)c1,13.9 ± 2.1
9,Nc1nc(Nc2ccc(Cl)cc2)nc2ccccc12,8.65 ± 0.74
10,Cc1ccc(C)c(/C=N/Nc2nncc3ccccc23)c1,5.57 ± 0.69
11,Cc1cc(C)c2nc3sc(C(=O)N4CCCCC4)c(N)c3cc2c1,1.34 ± 0.73
12,COc1ccc(NC(=O)/C(Cl)=C\c2ccccc2)cc1,-0.467 ± 2.4
13,O=C(Nc1ccccc1O)c1cc2ccccc2o1,7.88 ± 0.66
14,CCC(=O)N(Cc1cc2cc(C)ccc2n2nnnc12)C1CCCC1,4.74 ± 0.41
15,CCCc1cc(C(=O)Nc2cc(C)ccc2O)no1,24.5 ± 4.7
16,N#CC1=C(N)Oc2c(ccc3ccccc23)C1c1ccsc1 (stereo not drawn),9.04 ± 1.1
17,CCOc1cc(C2C(C(=O)OC3CCCCC3)=C(C)NC3=C2C(=O)CC(c2ccc(OC)cc2)C3)cc(Br)c1O (stereo not drawn),18.5 ± 2.8
18,COc1ccccc1/C=N/Nc1nc(-c2ccccc2)cc(=O)[nH]1,7.58 ± 1.9
19,N#CC1=C(N)Oc2c(ccc3ccccc23)C1c1ccccc1 (stereo not drawn),14.2 ± 1.1

row,Structure (SMILES),XBP1-RLuc splicing reporter activation
1,O=C(CCCCCCC(=O)Nc1ccccc1)NO,-3.63 ± 0.95
2,O=C(Nc1ccc2nc(NC(=O)C3CCCCC3)sc2c1)C1CCCCC1,6.08 ± 0.7
3,C(=N/Nc1nnc2c(n1)[nH]c1ccccc12)/c1c[nH]c2ccccc12,9.3 ± 1.4
4,COc1cccc(/C=N/NC(=O)c2n[nH]c3c2CCCC3)c1,2.73 ± 0.56
5,Nc1ccc2nc(/C=C/c3ccco3)[nH]c2c1,17.8 ± 0.14
6,CCOc1cccc(C(=O)Nc2ccc(Br)cn2)c1,2.81 ± 1.5
7,CC(Oc1ccc(Cl)cc1Cl)C(=O)NNC(=O)c1ccc(O)c(O)c1 (stereo not drawn),15.4 ± 1.8
8,CC(C)NC(=O)c1cc(-c2ccc(O)cc2)on1,18.5 ± 1.6
9,CCCCNC(=O)c1cc(-c2cccs2)on1,9.51 ± 1.7
10,Cc1ccc(O)c(N/C=C/C(=O)c2ccc(F)cc2)c1,10.3 ± 7.9
11,Nc1ccc(-c2nc3cc(N)c(Cl)cc3[nH]2)cc1,16 ± 1
12,C=CCNC(=O)c1cc(-c2ccc(F)cc2)on1,1.92 ± 2.1
13,O=C(Nc1ccc(O)cc1)c1ccc2ccccc2c1,6.41 ± 0.68
14,CNC(=O)c1ccccc1Nc1cc(NC(=O)Cc2ccc(F)c(F)c2)ncc1C(F)(F)F,91.3 ± 2.1
15,C=CCNC(=O)c1cc(-c2cccs2)on1,7.78 ± 0.96
16,O=C(N/N=C/c1cccc2ccccc12)c1ccc2c(c1)OCO2,5.9 ± 3.2
17,O=C(N/N=C\c1ccccc1[N+](=O)[O-])c1[nH]nc2c1CCc1ccccc1-2,3.05 ± 1.7
18,O=[N+]([O-])c1ccc2nc(/C=C/c3ccccc3)[nH]c2c1,1.8 ± 0.81
19,CC(=O)c1cccc(Nc2nc(-c3ccc(O)c(O)c3)cs2)c1,21.8 ± 1.3
